# In all, about 310,000 compounds went through this assay and about 14,000 (4.5%) showed an effect of 50% or more. The effect is printed as a negative number. The list comes from a sample in which strong results are over-represented; it also holds similar structures and randomly drawn compounds.
# Biological target: human ether-à-go-go-related gene (hERG) potassium channel (human, UniProt Q12809)
# Assay: primary screen, population patch clamp on CHO cells stably expressing hERG; higher = less effect of the substance
# 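Further: peak tail current of the secondary pulse compared with the same well before compound.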
# Sequence of human ether-à-go-go-related gene (hERG) potassium channel (Q12809 whole entry, looked up): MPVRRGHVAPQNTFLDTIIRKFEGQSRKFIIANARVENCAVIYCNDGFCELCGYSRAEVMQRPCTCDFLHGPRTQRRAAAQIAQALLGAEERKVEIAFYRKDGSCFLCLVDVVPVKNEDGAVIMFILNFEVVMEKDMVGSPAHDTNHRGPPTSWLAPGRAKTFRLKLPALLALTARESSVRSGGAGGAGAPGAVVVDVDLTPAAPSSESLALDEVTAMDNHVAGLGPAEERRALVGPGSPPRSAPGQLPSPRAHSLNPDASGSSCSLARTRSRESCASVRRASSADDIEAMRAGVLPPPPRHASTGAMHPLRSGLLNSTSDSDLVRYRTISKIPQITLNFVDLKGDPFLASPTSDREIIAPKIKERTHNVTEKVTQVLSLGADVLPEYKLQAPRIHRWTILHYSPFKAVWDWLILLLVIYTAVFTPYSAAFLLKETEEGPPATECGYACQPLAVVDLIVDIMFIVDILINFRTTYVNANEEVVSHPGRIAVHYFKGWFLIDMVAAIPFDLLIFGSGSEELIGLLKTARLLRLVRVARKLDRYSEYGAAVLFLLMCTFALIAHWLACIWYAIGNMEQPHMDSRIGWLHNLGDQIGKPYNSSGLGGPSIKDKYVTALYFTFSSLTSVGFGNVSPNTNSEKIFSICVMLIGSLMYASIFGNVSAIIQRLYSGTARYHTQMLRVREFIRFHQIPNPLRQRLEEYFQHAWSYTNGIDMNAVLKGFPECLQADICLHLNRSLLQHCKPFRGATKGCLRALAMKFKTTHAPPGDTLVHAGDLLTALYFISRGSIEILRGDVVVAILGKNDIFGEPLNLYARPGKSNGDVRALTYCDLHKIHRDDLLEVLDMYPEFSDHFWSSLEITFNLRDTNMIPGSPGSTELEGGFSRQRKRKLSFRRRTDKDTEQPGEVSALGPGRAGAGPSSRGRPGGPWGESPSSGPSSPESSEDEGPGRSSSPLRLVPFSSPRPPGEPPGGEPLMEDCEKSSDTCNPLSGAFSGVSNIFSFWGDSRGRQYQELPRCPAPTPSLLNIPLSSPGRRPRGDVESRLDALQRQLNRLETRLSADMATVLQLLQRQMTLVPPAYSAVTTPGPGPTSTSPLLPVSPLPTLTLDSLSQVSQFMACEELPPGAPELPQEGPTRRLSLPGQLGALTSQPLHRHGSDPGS
row,Structure (SMILES),"hERG current change (%, negative = inhibition) at 10uM [%]"
1,CC1CCN(CC(=O)Nc2nccs2)CC1,13.6
2,CSc1ccc(S(=O)(=O)N(CC(=O)NCc2ccccn2)c2ccc(C)cc2)cc1,-59.3
3,CCN(CC(=O)Nc1c(F)cccc1F)C(=O)C1CCCN(C(=O)c2ccc(Cl)cc2)C1 (stereo not drawn),-31.5
4,Cc1ccc(NC(=O)CSc2nc3ccccc3c(=O)n2CCCC(=O)NCCCN2CCOCC2)cc1,-52.6
5,Brc1ccc(C2=Nn3cnnc3SC2)cc1,13.6
6,CSCCOC(=O)c1[nH]c2c(c1C)C(=O)CC(c1ccco1)C2 (stereo not drawn),-1.18
7,c1cnc2ccc(C(c3nnnn3C3CCCCC3)N3CCCCC3)cc2c1 (stereo not drawn),-15.6
8,Nc1c([N+](=O)[O-])c(=O)oc2ccccc12,19.1
9,O=C(NCCCn1ccnc1)c1ccc(Cl)s1,5.72
10,NC1=C([N+](=O)[O-])C(c2ccc3c(c2)OCO3)C2=C(CCCC2=O)O1 (stereo not drawn),10.8
11,Nn1c(SCc2cccc(F)c2)nnc1-c1ccncc1,-4.03
12,O=C(COc1ccc(S(=O)(=O)N2CCOCC2)cc1)N1CCc2ccccc2C1,-55.9
13,COc1cc(NC(N)=S)c(OC)cc1Cl,6.66
14,N#C/C(=C/c1ccc2c(c1)OCO2)C(=O)Nc1ccc(O)cc1,-0.516
15,N#C/C(=C/c1ccc(-c2cc([N+](=O)[O-])ccc2Cl)o1)C(N)=O,1.62
16,COc1ccccc1-n1c(SCC(=O)NC2CCS(=O)(=O)C2)nc2ccccc2c1=O (stereo not drawn),-3.39
17,CCOc1ccccc1N1CCN(CC(O)COc2ccc3c(C)cc(=O)oc3c2)CC1 (stereo not drawn),-53.1
18,Cc1ccc(CNC(=O)C2CC3Cn4c(nc5ccccc54)C3N2C)o1 (stereo not drawn),-0.36
19,CCOC(=O)Cn1cnc2c(C#N)c3n(c2c1=O)CCCCC3,-9.52
20,CCCc1cc(=O)oc2cc(C)cc(OCC(=O)Nc3cccnc3)c12,-0.927
21,CCSc1ccccc1C(=O)Nc1ccc([N+](=O)[O-])cc1OC,-51.9
22,CC1=CC(c2ccc(Cl)cc2)n2nc(NS(=O)(=O)c3ccc(C)cc3)nc2N1 (stereo not drawn),-19.7
23,CCN1CCN(S(=O)(=O)c2ccc(Cl)c(C(=O)N(C)C(c3ccccc3)c3ccccc3)c2)CC1,-50.5

row,Structure (SMILES),"hERG current change (%, negative = inhibition) at 10uM [%]"
1,CCCCC(=O)Nc1nnc(-c2ccco2)o1,-0.241
2,Nc1nnnn1CC(=O)N/N=C/C=C/c1ccccc1,16.1
3,O=c1c2ccccc2ncn1Cc1ccco1,-19.8
4,CCCCCCC1CC(C)(C(=O)C[NH2+]c2nncs2)OC1=O.[Br-] (stereo not drawn),-66.3
5,O=S(=O)(c1ccccc1C(F)(F)F)N1CCN(S(=O)(=O)c2ccccc2C(F)(F)F)CC1,-2.32
6,CCOC(=O)N1CCC(NC(=O)c2cc(C(=O)Nc3ccc(OCC)cc3)ccc2CO)CC1,9.27
7,CC1(C)CC(NC(=O)c2ccc(Cl)cc2Cl)CC(C)(C)N1,2.81
8,Cc1cccc(-c2nc(CS(=O)CC(=O)NC3CCCCC3)c(C)o2)c1 (stereo not drawn),-3.93
9,c1ccc2sc(C3CCN(Cc4nnnn4Cc4ccc5c(c4)OCO5)CC3)nc2c1,-8.73
10,Cn1c(=O)n(Cc2ccccc2F)c2ccccc21,-16.3
11,CCOc1cc(C(=S)N2CCCC2)ccc1OC(=O)Cc1ccc(F)cc1,7.36
12,N#CCCSCc1ccc(OCC(=O)O)cc1,-1.48
13,CCN(CC(=O)NCc1cccs1)C(=O)CCc1c[nH]c2ccccc12,-17.6
14,CCCCCn1c(N(C)Cc2ccccc2)nc2c1c(=O)[nH]c(=O)n2C,-17.1
15,COc1ccc(N2CCN(C3CCCN(Cc4ccc(F)cc4Cl)C3)CC2)cc1 (stereo not drawn),-35.2
16,COc1ccccc1N(CC(=O)NCCSCc1ccccc1)S(C)(=O)=O,4.03
17,NC(=O)c1nsc(C(=O)N(CCCN2CCOCC2)C(C(=O)NC2CCCCC2)c2ccc(Cl)cc2)c1N (stereo not drawn),-42.8
18,COC(=O)c1ccc(Cn2nnc3c(=O)[nH]c(C4CCN(S(=O)(=O)c5ccc(F)cc5)CC4)nc32)cc1,-70.3
19,O=C(COC(=O)CCCc1c[nH]c2ccccc12)Nc1ccc2c(c1)OCO2,15.1
20,CCn1nc(C)c(CNC(=O)CCc2nnc(Cc3c[nH]c4ccccc34)o2)c1C,42
21,CCOC(=O)c1cc(-c2ccc(F)cc2)n(CCC(=O)NC2CCN(Cc3ccccc3)CC2)c1C,-64.2
22,CCOC(=O)CSc1nc2sc3c(c2c(=O)[nH]1)CC(C)(C)OC3,0.154
